Experimental data from the supplement of paper PMC7335073.
Whole data set: some 4,100 sequences, median “relative CpG methylation activity (normalised to average over all NNNCGNNN flanks)” near 0.87, cut for the highest 2% near 2.4. The full list was thinned out, with the highest values kept by preference.

Molecular target: DNMT3A catalytic domain (mouse) (UniProt O88508)
Assay: relative CpG methylation activity (normalised to average over all NNNCGNNN flanks) (relative (1 = mean)); higher = more methylation of the central CpG
Conditions: system: in vitro, murine catalytic domain; CpG state: hemimethylated substrate pool; residues: 608-908
Description: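 Deep enzymology: a pool of dsDNA substrates with a central CpG flanked by 10 random nucleotides on each side was methylated by the murine DNMT3A or DNMT3B catalytic domain (0.8 mM SAM, 37 °C, 60 min). Methylation was then read out by hairpin ligation, bisulfite conversion and NGS. Values are the average methylation of each NNNCGNNN context (±3 flanks; the outer flanks are random and averaged over), normalised to the overall mean, so 1 = average activity.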

Sequence | relative CpG methylation activity
TGACGTGA | 0.475
GAACGAGC | 1.12
CTGCGCCC | 2.19
AGCCGATT | 0.672
CTTCGCTC | 2.46
CCCCGCCT | 2.14
GCCCGTTT | 0.909
ACACGCTC | 2.4
CCTCGCCT | 2.37
GAGCGCCT | 1.95
CTACGAGC | 2.44
CGCCGCCC | 1.77
TCGCGTAG | 0.412
TTACGCCT | 2.38
CCACGCCT | 2.24
CCGCGGGT | 1.11
TATCGATG | 0.224
TCCCGAGA | 1.02
CATCGGGG | 0.133
GTACGCTG | 1.88
GTCCGTCT | 2.14
CTACGATT | 1.89
AAACGTCA | 1.14
TTCCGACG | 1.77
CGACGCTC | 1.38
TATCGCCT | 1.86

Sequence | relative CpG methylation activity
CCTCGGAG | 0.294
GTACGCCG | 1.9
ATACGCTG | 2.12
CTCCGTCA | 1.79
TTCCGTGG | 0.603
AACCGTCG | 1.34
ATCCGCTG | 1.62
GTCCGTCC | 2.02
GCTCGACA | 1.04
GTCCGCCT | 2.6
CTCCGAAG | 1.01
GTGCGCCC | 2.22
CTACGCTG | 1.75
ATGCGGCC | 1.64
TGACGTAC | 0.438
GTGCGCTT | 2.47
CAACGCTA | 0.826
TTACGTTG | 1.34
ACACGCAC | 1.72
TTACGTAT | 1.48
ACACGGTC | 1.41
CATCGACC | 0.793
TTGCGTCC | 2.39
ATCCGGAA | 0.939
TGCCGAGC | 1.38
CTTCGCTA | 1.66

Sequence | relative CpG methylation activity
GGGCGCCA | 1.15
GTACGTCC | 2.41
GTACGTAC | 1.62
TCCCGAGT | 0.977
TTACGTCG | 2.52
TTACGTCT | 2.14
CCACGCTA | 1.53
TTGCGGTC | 1.43
ACACGCTT | 2.37
CTACGCAG | 1.43
ATACGAGT | 1.56
GGTCGTAT | 0.455
TTACGTTT | 1.72
TTCCGATC | 2.29
GTCCGCCC | 2.41
TTACGTAG | 1.34
GGCCGCCT | 1.37
AGGCGCCT | 1.88
ACACGAGC | 1.54
CTCCGCTC | 2.19
CCGCGTGG | 0.205
TGTCGAAC | 0.773
GTACGCGC | 2.11
GTGCGACC | 1.61
AACCGAGG | 0.346
CTACGTGT | 1.07

Sequence | relative CpG methylation activity
GGTCGTCT | 0.726
TTACGCTG | 1.74
TTTCGCCG | 1.83
ATACGCGC | 1.93
GCACGTCA | 1.86
GGTCGAAA | 0.512
CCACGTCT | 1.61
TCACGCTA | 1.56
CCACGCTC | 2.5
GTACGCAA | 1.89
CTACGCTC | 2.66
TTACGAGC | 2.12
ACGCGCGG | 0.42
GTGCGCTA | 1.91
CCTCGCCG | 1.68
ATACGTGA | 1.2
TACCGACC | 0.79
AGGCGTTA | 0.256
CGACGCCT | 1.29
CTCCGCCA | 2.37
ATACGCGA | 1.33
TTGCGCCA | 1.75
GTCCGCGG | 0.584
TCACGACA | 1.52
ATACGAGC | 2.39
GCACGCCC | 2.31

Sequence | relative CpG methylation activity
GACCGTCG | 1.29
GTCCGTCA | 2.41
TACCGGGC | 0.455
ATCCGTCG | 2.08
CTCCGCCG | 2.31
ATCCGCCA | 2.4
GAACGTCC | 1.06
TGCCGCCG | 1.03
ATTCGCAA | 1.09
TGGCGGCC | 1
TTACGTCC | 2.56
TTCCGTCT | 2.58
ATCCGCTC | 2.37
CCACGCAC | 1.81
ATACGCCT | 2.76
TGCCGCTT | 1.45
TTACGCGC | 2.44
AGCCGTGA | 0.258
CTACGTAC | 1.9
GTGCGTGC | 1.11
GTCCGCTA | 1.9
AGACGATG | 0.457
ATACGGTG | 0.775
TTACGCCC | 2.64
GTACGCAC | 1.87
AAACGCTC | 1.44

Sequence | relative CpG methylation activity
CGGCGTAA | 0.615
ATACGCGT | 1.9
ACCCGCCC | 2.24
GTCCGATC | 2.18
CTCCGTCC | 2.65
TTACGCTT | 2.62
TGACGTCA | 0.989
TTACGCCA | 2.33
CAACGCCC | 1.52
GCCCGGAT | 0.551
CCTCGGAT | 0.744
ATCCGTCT | 2.05
AACCGCCT | 1.76
GCACGAGG | 0.755
TGACGTCC | 1.32
TCTCGGTG | 0.645
GTCCGTCG | 2.53
GTTCGCTC | 2.37
ACACGCCG | 1.92
GTTCGCAT | 1.26
ATACGCCC | 2.85
GGACGGAC | 0.861
CTCCGCCC | 2.44
CGCCGAGT | 0.664
TTACGGCC | 2.24
CTACGTCC | 2.8

Sequence | relative CpG methylation activity
TAACGTAC | 0.748
GCACGACG | 0.957
ATACGACC | 2.41
CCACGCCG | 1.71
TTCCGCGT | 1.64
GCACGGGC | 1.47
CTACGTCT | 2.45
ATGCGCCG | 2.39
TCTCGTGT | 0.225
ACGCGAGT | 0.94
GTCCGCTG | 1.42
ATGCGGTG | 0.407
AGCCGCAG | 0.256
GATCGCCG | 0.545
CGCCGGCC | 0.909
CGGCGGAT | 0.495
CGCCGATA | 0.761
GTCCGCTT | 2.54
ATCCGCTA | 1.78
CGTCGTAG | 0.312
